Screens deposited in PubChem by several laboratories.
Rows were chosen to be rich in hits. Some 2.2% of all compounds tested hit in one or more screens of this group.
proKLK7 act – proKLK7 zymogen activators, primary screen, biochemical, fluorescence intensity; Kallikrein-7 (Homo sapiens), P49862; purified proKLK7, EDANS-DABCYL substrate fluorescence; 100% is mature enzyme control, 0% vehicle; activation, % at 7 µM; 370,000 compounds, 0.9% hits; AID 652039, 2013;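 active means activation above the mean of all tested compounds plus 3 SD, computed per campaign excluding outliers beyond control limits, cut at about 13% in these data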
GC-B act – human GC-B receptor activators, primary screen, HEK293 GC-B cells, cGMP TR-FRET, EC30 CNP; 0% at EC30 CNP, 100% saturating CNP; activation, % at 10 µM; 370,000 compounds, 0.11% hits;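 active means activation at 10 µM reaching about 35% in either raw or pattern-adjusted values, limit read from the data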
ADAM10 inh – human ADAM10 inhibitors, primary screen, biochemical, QFRET, HTS | recombinant ADAM10, EDANS/DABCYL FRET peptide cleavage, 3 h | inhibition, % at 7 µM | 370,000 compounds, 0.62% hits | AID 720582, 2013;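 active means inhibition above a per-campaign cutoff equal to the mean of compounds falling between control-based bounds plus 3 SD, cut at about 20% in these data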;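 further: 0% = DMSO wells while the 100% control is not disclosed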
Target sequence (O14672 214-748 limits assumed): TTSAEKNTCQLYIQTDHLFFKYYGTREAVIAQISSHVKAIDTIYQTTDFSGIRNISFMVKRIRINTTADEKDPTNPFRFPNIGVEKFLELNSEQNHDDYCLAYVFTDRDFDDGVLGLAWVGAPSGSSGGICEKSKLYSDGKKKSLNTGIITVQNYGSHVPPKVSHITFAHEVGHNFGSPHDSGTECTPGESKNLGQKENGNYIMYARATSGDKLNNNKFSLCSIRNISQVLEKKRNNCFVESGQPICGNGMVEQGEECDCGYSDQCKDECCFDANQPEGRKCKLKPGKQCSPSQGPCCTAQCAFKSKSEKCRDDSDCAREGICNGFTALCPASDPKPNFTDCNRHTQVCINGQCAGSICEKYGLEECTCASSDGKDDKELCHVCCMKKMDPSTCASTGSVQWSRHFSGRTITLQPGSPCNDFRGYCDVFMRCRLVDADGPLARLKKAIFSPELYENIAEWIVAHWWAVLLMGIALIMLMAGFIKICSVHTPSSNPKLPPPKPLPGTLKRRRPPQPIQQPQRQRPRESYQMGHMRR
NPR1 activator – GC-A stimulated cGMP production enhancers – HEK293 GC-A cells, cGMP TR-FRET, EC30 ANP, primary screen; 0% at EC30 ANP, 100% saturating ANP; 370,000 compounds, 0.14% hits; Atrial natriuretic peptide receptor 1 (Homo sapiens), P16066; activation, % at 10 µM; in the data active means activation above about 40%
ADAM17 inh – ADAM17 inhibitors, primary screen, biochemical, QFRET | recombinant ADAM17, EDANS/DABCYL FRET peptide cleavage | inhibition, % at 6.95 µM | 370,000 compounds, 0.83% hits | AID 720648, 2013;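 active means inhibition above the mean of compounds lying between control limits plus 3 SD, set per campaign, cut at about 8.5% in these data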;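 further: 0% = DMSO-only wells as the low control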
ADAM10 ctr – ADAM10 inhibitors, counter-screen for ADAM17 exosite inhibitor project, biochemical, FRET, human ADAM10; shares compounds with ADAM17 inh; recombinant ADAM10, EDANS/DABCYL FRET peptide cleavage, 3 h; inhibition, % at 6.95 µM; 2,900 compounds, 47% hits;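 active means mean inhibition over the triplicate runs exceeds the activity threshold set in the earlier primary screen, cut at about 20% in these data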;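 further: 0% = DMSO wells and 100% = marimastat wells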
ADAM17 confirm – ADAM17 inhibitors, hit retest, confirmation, biochemical, QFRET peptide cleavage | recombinant ADAM17, EDANS/DABCYL QFRET peptide cleavage | AID 743257, 2014 | shares compounds with ADAM17 inh | inhibition, % at 6.95 µM | 2,900 compounds, 65% hits;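 active means mean inhibition across replicates above the hit cutoff set in the primary screen, cut at about 8.5% in these data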;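 further: 0% = DMSO wells and 100% = marimastat wells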
Active calls of the source: *.

What do the screens show for `O=C1OC(c2ccc(O)cc2)(c2ccc(O)cc2)c2ccccc21`?
proKLK7 act: 0; GC-B act: 1; ADAM10 inh: -8; NPR1 activator: 3; ADAM17 inh: -1

Results for CC(C)(C)c1ccc(C(=O)c2c[nH]c(C(=O)NCC3CCCO3)c2)cc1 (stereo not given) ?
proKLK7 act: 0; GC-B act: -5; ADAM10 inh: 3; NPR1 activator: -1; ADAM17 inh: -2

How did COCC(=O)N(c1ccc(C(C)(C)C)cc1)C(C(=O)NC(C)(C)C)c1cccnc1 (stereo not given) do in these assays?
GC-B act: -2; ADAM10 inh: -3; NPR1 activator: 3; ADAM17 inh: -5

What do the screens show for `Cc1ccc(Nc2nc(Nc3ccc(C)cc3)nc(SC3=NCCS3)n2)cc1`?
proKLK7 act: 0; GC-B act: 2; ADAM10 inh: 15; NPR1 activator: 0; ADAM17 inh: 9.8*; ADAM10 ctr: 20*; ADAM17 confirm: 12*

Results for COc1cc(C(C(=O)NC2CCCCC2)N(C(=O)Cc2c[nH]c3ccccc23)c2ccccc2C)cc(OC)c1OC (stereo not given) ?
proKLK7 act: 0; GC-B act: -9; ADAM10 inh: 20; NPR1 activator: -16; ADAM17 inh: 9.5*; ADAM10 ctr: 28*; ADAM17 confirm: 16*

Results for CCS(=O)(=O)c1ccc2oc(Nc3ccc(OC)cc3)nc2c1 ?
proKLK7 act: 0; GC-B act: 2; ADAM10 inh: -4; NPR1 activator: 1; ADAM17 inh: -1

Results for COc1ccc(S(=O)(=O)Nc2cccc3c2O[C@H](CN(C)C(=O)Nc2ccc(C(F)(F)F)cc2)[C@@H](C)CN([C@H](C)CO)C3=O)cc1 ?
proKLK7 act: 0; GC-B act: 4; ADAM10 inh: 21*; NPR1 activator: -2; ADAM17 inh: 16*; ADAM10 ctr: 21*; ADAM17 confirm: 14*

How did COc1ccc(CCC[C@H](CCC(=O)N(c2ccccc2)c2ccccc2)CCc2ccccc2)cc1 do in these assays?
proKLK7 act: -1; GC-B act: 10; ADAM10 inh: -4; NPR1 activator: 2; ADAM17 inh: 1

How did CC1(C)Cc2c(sc3c2c(=N)n(Cc2ccco2)c(=O)n3Cc2ccc(F)cc2)CO1 do in these assays?
proKLK7 act: -1; GC-B act: 35; ADAM10 inh: -11; NPR1 activator: 30; ADAM17 inh: -3

How did CCOC(=O)c1c(O)cc(OC)cc1CCc1ccccc1 do in these assays?
proKLK7 act: 0; GC-B act: -1; ADAM10 inh: -2; NPR1 activator: -7; ADAM17 inh: 9.9*; ADAM10 ctr: 9; ADAM17 confirm: 8

Results for COc1c(OC(C)=O)ccc(/C=C/c2ccc3cccc(OCc4ccccc4)c3n2)c1[N+](=O)[O-] ?
proKLK7 act: -1; GC-B act: 0; ADAM10 inh: 16; NPR1 activator: 1; ADAM17 inh: 9.7*; ADAM10 ctr: 14; ADAM17 confirm: 9.2*

Results for COCCNC(=O)C[C@H]1CC[C@H]2[C@@H](COc3ccc(NC(=O)Nc4cccc(F)c4)cc3C(=O)N2C)O1 ?
proKLK7 act: 1; GC-B act: 2; ADAM10 inh: -2; NPR1 activator: 5; ADAM17 inh: -6
